Measurements: the supplement of paper PMC8728848
The full list was thinned out, with the strongest signals kept by preference.

What was measured:
Assay in all cases: glycan array binding signal (z-score within array); higher = stronger binding
Details in all cases: glycan notation: IUPAC condensed, linker removed
[1] = target: Fuc(a1-2)Gal(b1-3)GalNAc(b1-4)[Neu5Ac(a2-3)]Gal(b1-4)Glc
How it was run: (§1)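 Glycan array data were curated from 3228 arrays in the Consortium for Functional Glycomics database and kept only where the protein sequence was available. Glycan names were converted to IUPAC-condensed notation, and columns mapping to the same glycan were averaged. The binding signal is a within-array Z-score, averaged across arrays of the same protein sequence at different concentrations or buffers and across linkers. Negative Z-scores can be read as non-binding.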

[2] = target: Fuc(a1-2)[GalNAc(a1-3)]Gal(b1-4)[Fuc(a1-3)]GlcNAc
How it was run: as §1

[3] = target: Gal(b1-3)GlcNAc(b1-3)Gal(b1-4)GlcNAc
How it was run: as §1

[4] = target: Gal(b1-4)GlcNAc(b1-3)[Gal(b1-4)GlcNAc(b1-6)]GalNAc
How it was run: as §1

Gal3S6S(b1-4)GlcNAc6S = target: Gal3S6S(b1-4)GlcNAc6S
How it was run: as §1

Glc(a1-4)Glc = target: Glc(a1-4)Glc
How it was run: as §1

[5] = target: GlcNAc(b1-4)Gal(b1-4)GlcNAc
How it was run: as §1

[6] = target: Man(a1-2)Man(a1-2)Man(a1-3)Man
How it was run: as §1

[7] = target: Man(a1-2)Man(a1-2)Man(a1-6)[Man(a1-3)]Man
How it was run: as §1

[8] = target: Man(a1-2)Man(a1-3)[Man(a1-6)]Man(a1-6)[Man(a1-2)Man(a1-3)]Man(b1-4)GlcNAc(b1-4)GlcNAc
How it was run: as §1

[9] = target: Man(a1-3)[Man(a1-6)]Man(b1-4)GlcNAc(b1-4)GlcNAc
How it was run: as §1

[10] = target: Neu5Ac(a2-3)Gal(b1-4)[Fuc(a1-3)]GlcNAc(b1-3)Gal(b1-4)GlcNAc
How it was run: as §1

Neu5Ac(a2-8)Neu5Ac = target: Neu5Ac(a2-8)Neu5Ac
How it was run: as §1

B1: RS-IIL (Ralstonia solanacearum) (protein)
chain: AQQGVFTLPANTSFGVTAFANAANTQTIQVLVDNVVKATFTGSGTSDKLLGSQVLNSGSGAIKIQVSVNGKPSDLVSNQTILANKLNFAMVGSEDGTDNDYNDGIAVLNWPLG
- glycan array binding signal (z-score) [1]: 0.021
- glycan array binding signal (z-score) [2]: 0.302
- glycan array binding signal (z-score) [3]: -0.381
- glycan array binding signal (z-score) [4]: -0.389
- glycan array binding signal (z-score) (Gal3S6S(b1-4)GlcNAc6S): -0.385
- glycan array binding signal (z-score) (Glc(a1-4)Glc): -0.266
- glycan array binding signal (z-score) [5]: -0.389
- glycan array binding signal (z-score) [6]: 4.58
- glycan array binding signal (z-score) [7]: 5.58
- glycan array binding signal (z-score) [8]: 4.71
- glycan array binding signal (z-score) [9]: 4.76
- glycan array binding signal (z-score) [10]: -0.268
- glycan array binding signal (z-score) (Neu5Ac(a2-8)Neu5Ac): -0.388
